Screens: PubChem BioAssay, The Scripps Research Institute Molecular Screening Center
MsrA inh: bovine MsrA enzyme inhibitors, primary screen, biochemical, absorbance, HTS; Methionine sulfoxide reductase A (Bos taurus); purified bovine MsrA, absorbance read-out; inhibition, % at 15.5 µM; 360,000 compounds, 0.75% hits; AID 651718, 2012; in the data active means inhibition above about 4.5%;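 further: 0% = vehicle wells with enzyme and 100% = reference inhibitor wells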
PP1 inh: PP1-alpha phosphatase inhibitors, primary screen, counter-screen for PP5 inhibitor project, biochemical, fluorescence, OMFP substrate, single point. Serine/threonine-protein phosphatase PP1-alpha catalytic subunit (Homo sapiens), P62136. purified PP1alpha. inhibition, % at 6.7 µM. 320,000 compounds, 0.9% hits;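 active means inhibition above the mean inhibition of all tested compounds plus 3 SD, computed separately for each screening campaign, cut at about 15% in these data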
EBNA-1 inhibitor: EBNA-1 DNA-binding inhibitors, primary screen, biochemical, fluorescence polarization; inhibition, % at 14.8 µM; 300,000 compounds, 0.34% hits; AID 1950, 2009; in the data active means inhibition above about 28%
PP5 inh: PP5 phosphatase inhibitors, primary screen, biochemical, fluorescence | purified PP5c, OMFP substrate fluorescence | 320,000 compounds, 0.18% hits | inhibition, % at 6.7 µM | AID 1987, 2009;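 active means inhibition above the campaign's mean inhibition across all tested compounds plus 3 SD, cut at about 9.5% in these data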;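 further: 0% = DMSO only and 100% = 100 µM cantharidin control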
Target sequence (P53041 whole entry, looked up): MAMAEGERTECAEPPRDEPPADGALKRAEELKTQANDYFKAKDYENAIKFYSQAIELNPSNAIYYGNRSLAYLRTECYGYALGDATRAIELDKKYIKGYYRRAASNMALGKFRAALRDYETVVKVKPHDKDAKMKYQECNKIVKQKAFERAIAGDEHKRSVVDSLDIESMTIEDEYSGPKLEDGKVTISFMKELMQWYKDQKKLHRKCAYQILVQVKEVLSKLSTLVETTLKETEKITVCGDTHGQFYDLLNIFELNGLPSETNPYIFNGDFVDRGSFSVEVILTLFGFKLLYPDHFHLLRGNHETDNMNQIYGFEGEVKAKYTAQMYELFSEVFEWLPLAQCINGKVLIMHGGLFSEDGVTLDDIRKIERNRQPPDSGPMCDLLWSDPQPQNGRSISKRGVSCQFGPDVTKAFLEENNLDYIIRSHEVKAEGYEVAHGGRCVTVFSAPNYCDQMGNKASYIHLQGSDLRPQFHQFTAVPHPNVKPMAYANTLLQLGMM
ZTA DNA inh: blocks Epstein-Barr virus ZTA, an EBNA-1 counter-screen; ZTA-DNA binding, fluorescence polarization; inhibition, % at 11 µM; 320,000 compounds, 0.15% hits; AID 2234; in the data active means inhibition above about 33%
MsrA act: bovine MsrA enzyme activators, primary screen, biochemical, absorbance, HTS | purified bovine MsrA, absorbance read-out | 360,000 compounds, 0.3% hits | activation, % at 10.6 µM | AID 602163, 2012; in the data active means activation above about 7.5%;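 further: 0% = vehicle and 100% = reference activator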
EBNA-1 confirm: EBNA-1 DNA-binding inhibitors, retest, confirmation, biochemical, fluorescence polarization, triplicate. shares compounds with EBNA-1 inhibitor. inhibition, % at 14.8 µM. Recombinant EBNA-1 DBD, Cy5-DNA fluorescence polarization. 830 compounds, 35% hits;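 active means mean inhibition across replicates above a set limit taken from the earlier primary screen, cut at about 28% in these data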;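 further: plate controls were EBNA-1 protein with DMSO for no effect and wells lacking EBNA-1 for full effect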
ZTA counter trip: EBV Zta DNA binding inhibitors, counter-screen for EBNA-1 inhibitor project, biochemical, fluorescence polarization, triplicate; inhibition, % at 11.1 µM; Zta-ZRE DNA binding, Cy5 fluorescence polarization; shares compounds with EBNA-1 inhibitor; AID 2328, 2010; 830 tested, under 10 active;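 active means mean inhibition over triplicates above a set limit taken from the primary EBNA-1 screen, cut at about 37% in these data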;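 further: purified full length Zta protein with Cy5 labeled ZRE DNA probe; 0% = Zta with DMSO and 100% = wells lacking Zta protein; inhibitors lower polarization by freeing the labeled DNA probe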
PP5 conf: PP5 phosphatase inhibitors, confirmation, biochemical, fluorescence, human; AID 2331, 2010; 460 compounds, 22% hits; inhibition, % at 6.7 µM; shares compounds with PP5 inh; Purified PP5, fluorogenic phosphatase substrate; in the data active means inhibition above about 9.5%
PP1 inh counter: PP1 phosphatase inhibitors, counter-screen for PP5 inhibitor project, biochemical, fluorescence, triplicate | 460 compounds, 4% hits | PP1 enzyme, fluorescent phosphatase substrate | inhibition, % at 6.7 µM | shares compounds with PP5 inh; in the data active means inhibition above about 16%
Zta DNA confirm: EBV Zta binding to ZRE DNA, inhibitors, confirmation, biochemical, fluorescence polarization, triplicate; shares compounds with ZTA DNA inh; inhibition, % at 11.1 µM; 320 compounds, 30% hits; AID 2361, 2010;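 active means mean inhibition across triplicate runs above the hit threshold derived for the original primary screen, cut at about 33% in these data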;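 further: 0% = Zta with DMSO and 100% = wells lacking Zta protein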
EBNA-1 counter: EBNA-1 DNA-binding inhibition, counter-screen for ZTA inhibitor project, biochemical, fluorescence polarization | shares compounds with ZTA DNA inh | inhibition, % at 14.8 µM | 320 tested, under 10 active | AID 2362, 2010; call rule not given here
An asterisk follows results filed as active; · = not tested or not shown. Rows were chosen to be rich in hits. Some 2.3% of all compounds tested hit in one or more screens of this group.

SMILES	MsrA inh	PP1 inh	EBNA-1 inhibitor	PP5 inh	ZTA DNA inh	MsrA act	PP5 conf	PP1 inh counter	others
O=C1C(=O)c2ccccc2-c2ccccc21	0	40*	5	4	65*	49*	·	·	Zta DNA confirm=68*;EBNA-1 counter=-8
COc1ccc(-c2csc(NC(=O)COC(=O)Cc3ccccc3)n2)cc1OC	·	1	31*	2	15	·	·	·	EBNA-1 confirm=34*;ZTA counter trip=0
C[C@H](CO)N1C[C@H](C)[C@@H](CN(C)C(=O)Oc2ccc3ccccc3c2)OCc2cnnn2CCCC1=O	-1	·	·	·	·	-1	·	·
Cc1ccc(N2C(=O)NC(=O)/C(=C\c3cc(C)n(-c4cc(C(=O)O)cc(C(=O)O)c4)c3C)C2=O)cc1	1	-3	-5	0	20	-11	·	·
COCCNC(=O)c1c(N)n(CCC(C)C)c2nc3ccccc3nc12	1	6	2	11*	-5	1	23*	3
C/C(=N\NC(=O)c1ccccc1Cl)c1c(O)n(C2CCCCC2)c(=O)[nH]c1=O	4	-2	15	0	10	-6	·	·
CC(C)CCn1c(N)c(C(=O)NCc2cccs2)c2nc3ccccc3nc21	·	-2	5	0	4	-3	·	·
COc1ccc(Cn2c(N)c(C(=O)NCc3ccco3)c3nc4ccccc4nc32)cc1OC	0	7	3	12*	-7	0	44*	10
CC(=O)OC1CCC2(C)C(=CC(=O)C3C2CCC2(C)C(OC(C)=O)CCC32)C1 (stereo not given)	0	·	·	·	·	-7	·	·
NC(=O)c1ccc(N=Cc2c(O)n(Cc3ccco3)c(=O)[nH]c2=O)cc1	3	2	-5	-1	5	-5	·	·
COCCCNC(=O)c1c(N)n(Cc2ccco2)c2nc3ccccc3nc12	0	-2	-5	0	-4	-5	·	·
CCc1ccc(N2C(=O)NC(=O)/C(=C\c3cc(C)n(-c4cc(C(=O)O)cc(C(=O)O)c4)c3C)C2=O)cc1	0	3	-7	3	37*	-11	·	·	Zta DNA confirm=28;EBNA-1 counter=-8
CCN(CC)c1ccc(N=Cc2c(O)n(Cc3ccco3)c(=O)[nH]c2=O)cc1	1	3	-7	-1	37*	-4	·	·	Zta DNA confirm=4;EBNA-1 counter=-10
CN1CC[C@@]2(C)c3cc(O)ccc3N(C)C2O1 (stereo not given in full)	·	3	9	14*	19	-2	26*	5
CCCCCCC(C)(C)c1ccc([C@@H]2C[C@H](O)CC[C@H]2CCCO)c(O)c1	-1	0	4	10*	3	-2	4	4
C=CCn1c(O)c(C(CC)=NCC2CCCO2)c(=O)[nH]c1=O (stereo not given)	-1	-5	-8	0	-7	-3	·	·
COC(=O)C1=C(c2ccc(OC(F)(F)F)cc2)C[C@@H]2CC[C@H]1N2C(=O)NCCOc1ccccc1Cl	0	9	·	11*	-6	1	6	4
CCN(CC)c1ccc(N=Cc2c(O)n(-c3cc(OC)ccc3OC)c(=O)[nH]c2=O)cc1	1	-1	-17	3	34*	0	·	·	Zta DNA confirm=-6;EBNA-1 counter=-6
COC(=O)C1=C(c2cc3ccccc3s2)C[C@@H]2CC[C@H]1N2C(=O)N1CCC(O)CC1	0	3	9	5	8	-3	·	·
CCOC(=O)c1c(NS(=O)(=O)c2ccccc2)n(CCCOC)c2nc3ccccc3nc12	3	2	7	11*	56*	-13	9.9*	0	Zta DNA confirm=-4;EBNA-1 counter=-10
O=C1C(=O)N(c2ccccc2)P(=O)(N(CCCl)CCCl)N1c1ccccc1	1	·	·	·	·	-3	·	·
COC(=O)C1=C(c2ccc(-c3ccccc3)c(F)c2)C[C@@H]2CC[C@H]1N2C(=O)N1CCCC1	-2	4	·	2	2	-1	·	·
CC(C)OCCCNC(=O)c1c(N)n(Cc2cccs2)c2nc3ccccc3nc12	0	2	2	12*	7	-8	15*	9
Cn1c(O)c(/C=N/N2CCCCC2)c(=O)[nH]c1=O	-1	-3	2	-2	37*	-8	·	·	Zta DNA confirm=1;EBNA-1 counter=4
COc1ccc(CCN)cc1S(N)(=O)=O	-1	·	·	·	·	·	·	·
CC(Cc1ccccc1)/[N+]([O-])=C\c1ccc(C(F)(F)F)cc1 (stereo not given)	0	3	1	-6	-3	-1	·	·
CCC(C)/C=C(C)/C=C/C1=CC2=C(Cl)C(=O)C(C)(OC(C)=O)C(=O)C2=CO1 (stereo not given)	·	1	-5	12*	17	-5	7	6
COC(=O)C1=C(c2ccc(C(C)=O)cc2)C[C@@H]2CC[C@H]1N2C(=O)NCCCOC(C)C	0	-3	·	2	-18	0	·	·
COC(=O)C1=C(c2ccc(OC)c(OC)c2)C[C@@H]2CC[C@H]1N2C(=O)NC1Cc2ccccc2C1	1	-3	·	0	-14	-2	·	·
CC(C)CNC(=O)c1c(N)n(Cc2ccc3c(c2)OCO3)c2nc3ccccc3nc12	1	7	-3	12*	-7	-3	21*	3
